According to PubChem BioAssay:
Activity calls are given as the source filed them.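 How the source made its calls, unless noted: active means mean z-score across replicates of 1.96 or higher in either the MELAS or the Rieske mutant cell line; inactive means the rest.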

experiment: modifiers of HSF1 nuclear foci, imaging, Selleck Cancer Library (AID 1347162; in the data active means plate-normalised HSF1 focus index below about 0.46); settings: human cells, at 10 µM; SSMD: measured here: HSF1 foci SSMD mean; cell count: measured here: cell number; plate-normalised HSF1 focus index: stronger effect = lower value

Row | Compound | cell count | SSMD | plate-normalised HSF1 focus index
1 | Cc1cc(/C=c2/sc3nc4ccccc4n3c2=O)c(C)n1-c1ccccc1 | 7030 | 3.08 | 1.18 (inactive)
2 | CN1CCN(c2nc(C3=C(c4c[nH]c5ccccc45)C(=O)NC3=O)c3ccccc3n2)CC1 | 7110 | 1.44 | 1.09 (inactive)
3 | CCc1cc(Nc2nccc(-c3c(-c4ccc(OC)c(C(=O)Nc5c(F)cccc5F)c4)nc4ccccn34)n2)c(OC)cc1N1CCC(N2CCN(S(C)(=O)=O)CC2)CC1 | 6760 | 2.41 | 1.12 (inactive)

experiment: survival rescue of mitochondrial mutant cells in low glucose, primary screen, MELAS cybrids, Rieske KO mouse fibroblasts, CellTiter-Glo (AID 1508586); settings: MELAS cybrid survival, CellTiter-Glo 48 h, stronger effect = higher value;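 further: z relative to plate mean and SD of compound and empty wells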

Row | Compound | z-score
4 | C#Cc1cccc(Nc2ncnc3cc4c(cc23)OCCOCCOCCO4)c1 | 0.219 (inactive)
5 | CN1CCN(c2nc(C3=C(c4c[nH]c5ccccc45)C(=O)NC3=O)c3ccccc3n2)CC1 | -0.37 (inactive)
6 | CCc1cc(Nc2nccc(-c3c(-c4ccc(OC)c(C(=O)Nc5c(F)cccc5F)c4)nc4ccccn34)n2)c(OC)cc1N1CCC(N2CCN(S(C)(=O)=O)CC2)CC1 | 0.319 (inactive)
7 | Cc1cc(C)c2c(c1)[C@@H](N(Cc1cc(C(F)(F)F)cc(C(F)(F)F)c1)c1nnn(C)n1)CCCN2CC1CCC(C(=O)O)CC1 (some centres not stated) | -0.009 (inactive)

same assay, conditions: Rieske KO mouse fibroblast survival, CellTiter-Glo 72 h

Row | Compound | z-score
8 | C#Cc1cccc(Nc2ncnc3cc4c(cc23)OCCOCCOCCO4)c1 | 0.164
9 | CN1CCN(c2nc(C3=C(c4c[nH]c5ccccc45)C(=O)NC3=O)c3ccccc3n2)CC1 | 0.177
10 | CCc1cc(Nc2nccc(-c3c(-c4ccc(OC)c(C(=O)Nc5c(F)cccc5F)c4)nc4ccccn34)n2)c(OC)cc1N1CCC(N2CCN(S(C)(=O)=O)CC2)CC1 | 0.793
11 | Cc1cc(C)c2c(c1)[C@@H](N(Cc1cc(C(F)(F)F)cc(C(F)(F)F)c1)c1nnn(C)n1)CCCN2CC1CCC(C(=O)O)CC1 (some centres not stated) | -0.0411
